# hgDAF-12 ag: hgDAF-12 agonism, primary luciferase screen; HEK293 GAL4-hgDAF12 UAS-luciferase reporter, agonist luminescence; normalized to butyrate control; activation, % at 6.8 µM; actives 1.8% (n = 370,000);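 active = activation above a cutoff set at the mean of all screened compounds plus 3 SD, cut at about 10% in these data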;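 also: 0% = DMSO wells and 100% = sodium butyrate wells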
# GAA850 FXN act: increases GAA850 frataxin promoter reporter activity. HEK293 lucGAA850 FXN promoter luciferase reporter, 24 h; percent of 10 µM SAHA response. activation, % at 6 µM. actives 0.56% (n = 360,000). AID 540364;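 active = activation above the average of all compounds screened plus 3 SD, cutoff fixed separately per campaign, cut at about 7.5% in these data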;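 also: 0% = DMSO wells and 100% = 10 µM SAHA wells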
# DAX1 inh-1: blocks DAX1 repression of SF-1 activated StAR promoter. inhibition, % at 6.8 µM. AID 652010. HEK293T StAR-luciferase reporter, SF-1/DAX-1 repression relief. actives 1.1% (n = 370,000);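 active = inhibition above the mean over all tested compounds plus 3 SD, cut at about 3.6% in these data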;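 also: 0% = DAX-1 cells with DMSO and 100% = cells lacking DAX-1 with DMSO; higher inhibition means more luminescence from relief of DAX-1 repression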
# hcDAF-12 act: H. contortus DAF-12 activation, primary screen. activation, % at 6.8 µM. HEK293 hcDAF-12 lit1-tk-luc reporter, luminescence; 0% DMSO, 100% Δ7-dafachronic acid. actives 1.4% (n = 370,000);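 active = activation above the mean of all tested compounds plus 3 SD, cut at about 5.5% in these data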;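 also: 100% = response to 3 µM Δ7-dafachronic acid high control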
# ssDAF12 agonist: activates DAF-12 receptor from parasite S. stercoralis; actives 1% (n = 370,000); activation, % at 6.8 µM; HEK293 ssDAF-12/GRIP1 lit1-tk-luc reporter, luminescence; % of 3 µM dafachronic acid response;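 active = activation above the mean over all tested compounds plus 3 SD, cut at about 0.9% in these data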;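 also: 0% = DMSO-only wells and 100% = 3 µM delta7-dafachronic acid wells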
# DAX1 inh-2: inhibits human nuclear receptor DAX1; HEK293 Gal4-DAX1 luciferase reporter, luminescence; inhibition, % at 6.75 µM; actives 0.99% (n = 340,000); AID 504766;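 active = inhibition above the mean over all tested compounds plus 3 SD, cut at about 4.2% in these data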;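 also: 0% = DAX1-transfected cells with DMSO and 100% = empty-vector control cells with DMSO; inhibition shows as a rise in luminescence from relieved DAX1 repression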
# Target sequence (P51843 207-470 limits assumed): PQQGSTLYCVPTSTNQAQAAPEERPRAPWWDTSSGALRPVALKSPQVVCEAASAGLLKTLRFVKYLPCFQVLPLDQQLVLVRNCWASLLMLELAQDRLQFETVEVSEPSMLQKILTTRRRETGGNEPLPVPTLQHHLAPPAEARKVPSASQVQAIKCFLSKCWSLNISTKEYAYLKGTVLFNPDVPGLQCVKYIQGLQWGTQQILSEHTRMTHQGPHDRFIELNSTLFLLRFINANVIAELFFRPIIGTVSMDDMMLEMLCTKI
# An asterisk follows results filed as active; · = no result shown. The list is not random: actives were taken first. Their share in the collection is about 4.5%.
SMILES,hgDAF-12 ag,GAA850 FXN act,DAX1 inh-1,hcDAF-12 act,ssDAF12 agonist,DAX1 inh-2
O=C(O)c1[nH]c2ccccc2c1C=NCc1ccccc1Cl,-1,0,0,2,0,4.9*
COc1ccc(C(=O)OCC(=O)N2CCCCC2)cc1[N+](=O)[O-],2,0,0,1,0,0
O=C(CCl)Nc1ccc(C(=O)NCC2COc3ccccc3O2)cc1 (stereo not drawn),-9,·,-7,-4,-2,·
Cc1cccc(N=C/C(C(=O)C(F)(F)F)=C(\O)c2ccco2)c1,5,4,2,3,0,1
COCCn1c(NC(=S)NC(=O)C23CC4CC(CC(C4)C2)C3)cc(=O)[nH]c1=O,-1,12*,1,2,-1,-1
COc1ccc(C(=O)NCCSc2ccccn2)cc1,12*,3,3,6.4*,0,0
Cc1[nH]nc2c1C(c1ccc3c(c1)OCO3)N(Cc1ccccc1)C2=O (stereo not drawn),0,·,-1,0,-1,·
CNc1nnc(-c2ccc(OC)cc2)s1,11*,4,2,2,-1,5.3*
O=C(Nc1ccc(F)cc1)OCc1cn(Cc2ccccc2C(F)(F)F)nn1,2,·,-1,-2,-1,·
CCCCS(=O)(=O)N1CCCc2nc(-c3ccc(F)cc3)ccc21,3,·,0,0,-1,·
CCOC(=O)c1cc(C(=O)Nc2ccc(C)c(F)c2)nn1C,11*,5,3,5,-1,3
CCCCNC(=O)C1(C(=O)C2CC2)CC(C(=O)OCC)=NO1 (stereo not drawn),-2,·,1,-1,0,·
c1csc(-c2nnc(N3CCCCCC3)c3ccccc23)c1,6,1,1,0,0,1
Cc1c(C(=O)Nc2cccc(F)c2)cnn1-c1ccccc1,10*,3,2,5,1.6*,3
CC(=O)Nc1ccc(NC(=O)C(C)OC(=O)CC2CCCCC2)cc1 (stereo not drawn),0,2,3,1,-1,1
CC(=O)c1ccc(NC(=O)C[n+]2ccccc2)cc1,1,0,-1,-2,-1,1
COc1cc2c(cc1OC)C(NC(=O)C(F)(F)F)CNC2=O (stereo not drawn),13*,-4,1,-1,-2,-1
O=C(O)c1ccc(S(=O)(=O)c2ccc3c(c2)C(=O)N(NC(=O)c2ccccc2)C3=O)cc1,12*,6,2,1,-1,1
CCCC[C@@H]1C(=O)N2N=C(c3ccccc3)c3ccccc3[C@H]2N2N=C(c3ccccc3)c3ccccc3[C@@H]12,-3,·,-1,2,-1,·
Cc1nnc(SCC(=O)Nc2cc(-c3cc(C)c(C)cc3C)nn2-c2ccccc2)s1,1,4,0,-1,-1,-2
O=C(O)CSCC(=O)Nc1ccccn1,0,0,1,-2,-1,5.4*
Cc1cc(=O)c2ccc3ccccc3c2[nH]1,2,-1,0,-1,-1,2
O=C(COc1ccc(CO)cc1Cl)Nc1ccc(F)cc1,11*,0,3,5,1,0
COc1ccc(NC(=O)CSc2ccccn2)cc1,5,1,1,1,-1,0
CC1CCN(C(=O)CCCOc2ccc(Cl)cc2)CC1,3,6,0,-1,1.3*,1
SMILES,hgDAF-12 ag,GAA850 FXN act,DAX1 inh-1,hcDAF-12 act,ssDAF12 agonist,DAX1 inh-2
COc1ccc(-n2cc(C(=O)c3ccccc3O)cn2)cc1,11*,-8,4,5,0,0
COc1ccc2nc3cc(Cl)ccc3c(Nc3cc(C(C)C)c(O)cc3C)c2c1,0,-7,0,-2,-1,-1
Cc1ccc2nc(SCC(=O)c3ccc4c(c3)NC(=O)CO4)[nH]c2c1,11*,0,1,5,0,-1
CC(C)c1ccc(NC(=S)N2CCN(C)CC2)cc1,2,1,1,-1,0,1
CC[C@]12c3[nH]c4ccccc4c3CCN1C(=O)C(CC(=O)NCc1ccco1)C[C@@H]2C(=O)N1CCN(C(=O)c2ccco2)CC1 (stereo partly drawn),-2,-5,0,0,-1,5.8*
Cc1ccc(S(=O)(=O)NC(=O)NCCCCNC(=O)NS(=O)(=O)c2ccc(C)cc2)cc1,2,-1,-1,-1,-1,0
COc1ccc(CNS(=O)(=O)CC2NCc3cc(OC)ccc32)cc1 (stereo not drawn),6,·,2,-1,-1,·
Cc1occc1-c1nnc(SCC(=O)Nc2ccccn2)o1,6,6,3.7*,2,-1,1
CC(=O)Nc1ccc(-c2csc(-c3cccnc3)n2)cc1,11*,7,1,3,1,2
O=C(Nc1ccc2c(c1)OCCO2)c1cnn(-c2ccccc2)n1,10,2,4.2*,1,0,0
O=C1C(=Cc2ccco2)CCCC1=Cc1ccco1,1,12*,3,2,0,-1
OCCCNc1ncnc2c1ncn2[C@H]1CN(Cc2ccc3c(c2)OCO3)C[C@@H](CO)O1,-1,-1,0,6.3*,-1,·
NC(=O)[C@@H]1CCCN1C(=O)c1cc(COc2ccc3c(c2)CCCC3)on1,7,4,4.5*,1,0,0
CCOC(=O)C/C(C)=N/NC(=O)c1cccs1,·,7,·,·,·,2
Nc1c(Cl)cc(N=Nc2ccccc2)cc1Cl,7,3,3,5,1.0*,1
COC(=O)[C@]12C[C@H](CC(=O)NCC3CCCCC3)C(=O)N(Cc3ccc(Cl)cc3Cl)C1=C[C@H](COCc1ccccc1)O[C@@H]2C,0,·,-1,-2,-1,·
COC(=O)[C@]12C[C@H](CC(=O)NCc3cccs3)C(=O)N(Cc3cccc4ccccc34)C1=C[C@H](C(C)C)O[C@@H]2C1CC1,-1,·,0,-1,-2,·
N=C(N)c1ccc(/C=C/c2ccc(C(=N)N)cc2O)cc1,2,0,0,-2,-1,5.1*
C[C@H](CO)N1C[C@H](C)[C@@H](CN(C)Cc2ccc(C(=O)O)cc2)OCCCC[C@H](C)Oc2ccc(NC(=O)CCC(F)(F)F)cc2C1=O,0,·,-1,1,0,·
C[C@H]1[C@@H](OC(=O)Nc2ccccc2C(F)(F)F)CC[C@@]23CCCN2C(=O)CCC[C@@H]13,1,·,·,0,-2,·
CC(C(=O)Nc1nccs1)N1C(=O)C2CC=CCC2C1=O (stereo not drawn),2,1,0,-1,-1,-1
COCC(C)n1c(C)cc(C(=O)CSc2nnc(N)s2)c1C (stereo not drawn),7,-1,0,1,-1,1
COC(=O)c1sc(NC(=S)NC(=O)c2cccc(C)c2)nc1C,3,3,0,1,-1,0

# Source: PubChem (The Scripps Research Institute Molecular Screening Center)
